Here are results for 29 compounds from PubChem BioAssay (NCI).

What all share (experiment): NCI-60 one-dose screen, 48 h (100 = growth as untreated, 0 = no growth, -100 = all killed)
Conditions in all cases: 10 µM unless noted

Experiment [1] relates to T-47D breast.
Experiment [2] relates to BT-549 breast.
In experiment [3] the test system is MDA-MB-435 melanoma.
Experiment [4] relates to SW-620 colon.
For experiment [5], the system named is MCF7 breast.
Experiment [6] concerns HCT-116 colon.
Experiment [7] has as its system HCC-2998 colon.
For experiment [8], the system named is KM12 colon.

The panel holds about 83,000 compounds, 20% with a hit somewhere; the sample as a whole holds those more often.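 The endpoint reported here, percent growth, reads 100 for growth as untreated, 0 for no net growth and -100 for all cells dead.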 A number with no mark means an inactive call. The source made the active and inactive calls. How the source made its calls: active means growth percent below 10; inactive means the rest.

With `Cc1nc(/N=C(\N)NC(=O)Nc2cccc([N+](=O)[O-])c2)sc1C`, the growth in experiment [1] was 80.8%; in experiment [2], 65.8%; in experiment [3], 8.17% (active); in experiment [4], 40.1%; in experiment [5] it was 31.1%; in experiment [6], 71.1%. Besides, the figures for the growth in experiment [7] and in experiment [8] were 84.1% and 72.1%, respectively.
For `COc1ccc(CN2c3ccccc3Oc3ccccc32)cc1F`, the growth is 58.1% in experiment [1]; 70.1% in experiment [2]; -0.932% (active) in experiment [3]; 33.6% in experiment [4]; 42.7% in experiment [5]; 31.1% in experiment [6]. Besides, in experiment [8], the growth is 40.7%.
For the compound `C=CC(=O)Nc1cccc(-c2nc(SC)nc(Nc3ccccc3OC)c2C#N)c1`, the growth in experiment [1] is 3.01% (active); in experiment [2], 57.1%; in experiment [3], 18.7%; in experiment [4], 17.2%; in experiment [5] it was 2.55% (active); in experiment [6], 2.91% (active). Besides, the growth in experiment [7] was 81.3%; in experiment [8] it was 82.8%.
Regarding `CC1=CC(C)(C)Nc2ccc(Cc3ccc4c(c3)C(C)=CC(C)(C)N4)cc21`, the growth in experiment [1] was 76.2%; in experiment [2] it was 80.1%; in experiment [3], 120%; in experiment [4], 130%; in experiment [5], 84.2%; in experiment [6], 83.5%. The growth in experiment [8] was 105%.
For `O=S(=O)(Nc1ccc(Br)c(Cl)c1)c1ccc(-c2cnc(C3CC3)o2)cc1`, the growth is 30.9% in experiment [1]; 38.3% in experiment [2]; -17.1% (active) in experiment [3]; 19.3% in experiment [4]; 11.7% in experiment [5]; 19.5% in experiment [6]. Also, the growth was 45.9% in experiment [7] and 33.8% in experiment [8].
As to `CN(C)S(=O)(=O)c1cccc(-c2nc3sc4c(c3c(=O)[nH]2)CCCC4)c1`, the growth in experiment [1] is -22.1% (active); in experiment [2], 31.9%; in experiment [3], 43.9%; in experiment [4] it was 13.7%; in experiment [5] it was 53.4%; in experiment [6] it was -41.3% (active). Besides, the growth in experiment [7] was -50.5% (active); in experiment [8], 43.9%.
Consider `OCCN1CCN(c2nc(Nc3ccc(-c4nc5ccccc5[nH]4)cc3)c3cn[nH]c3n2)CC1`, for which the growth in experiment [1] was -68.4% (active); in experiment [2], -52.3% (active); in experiment [3], -89.9% (active); in experiment [4] it was -85.4% (active); in experiment [5], -74.4% (active); in experiment [6] it was -80.1% (active). Besides, the growth in experiment [8] is -73.1% (active).
Regarding `CCc1nc(N)nc(N)c1C#CC(C)c1ccc(-c2ccncc2)cc1Cl` (stereo not drawn), the growth is 24% in experiment [1]; 23.3% in experiment [2]; 22.1% in experiment [3]; 20.8% in experiment [4]; 14.2% in experiment [5]; 13.6% in experiment [6]. Moreover, the results for the growth in experiment [7] and in experiment [8] were 25.4% and 12.7%, respectively.
As for `CCN=C1C=CC(=C(c2ccc(N)cc2)c2ccc(N(CC)CC)c(C)c2)C=C1`, the growth in experiment [1] is 1.14% (active); in experiment [2] it was -31.8% (active); in experiment [3], -41.2% (active); in experiment [4], 4.24% (active); in experiment [5], -11.5% (active); in experiment [6], -17.5% (active). Also, the growth was -4.16% (active) in experiment [7] and -88.4% (active) in experiment [8].
As for `NC(=NCCCOc1ccc(Cl)cc1)Nc1ccc(Cl)cc1`, the growth in experiment [1] was 8.01% (active); in experiment [2], 59.6%; in experiment [3] it was 11.1%; in experiment [4], 33.5%; in experiment [5], 10.1%; in experiment [6] it was 7.02% (active). In addition, in experiment [8], the growth is 41.3%.
With `COc1cc2c(cc1-c1c(C)noc1C)ncc1nc(C3CCCCC3)n([C@H](C)COC(F)F)c12`, the growth in experiment [1] was 32.8%; in experiment [2], 58.7%; in experiment [3], 34.1%; in experiment [4], 58.7%; in experiment [5], 18.3%; in experiment [6], 28.4%. The growth in experiment [7] is 43.7%; in experiment [8], 46.3%.
As to `CN(C)C(=S)N=Nc1c(O)[nH]c2ccccc12`, the growth was 25% in experiment [1]; 30.7% in experiment [2]; 40.3% in experiment [3]; 30.2% in experiment [4]; 17.8% in experiment [5]; 3.73% (active) in experiment [6]. Moreover, the growth in experiment [7] is 23.9%; in experiment [8] it was 25.9%.
For `CC(C)(C)N1CCC1CN` (stereo not drawn), the growth is 96.3% in experiment [1]; 118% in experiment [2]; 104% in experiment [3]; 104% in experiment [4]; 126% in experiment [5]; 99.5% in experiment [6]. The growth in experiment [8] was 107%.
`O=C1c2cc3c(cc2-c2c1c1ccc(F)cc1c(=O)n2C[C@H](O)[C@H](O)[C@H](O)CO)OCO3`: the growth is -14.8% (active) in experiment [1]; -11.3% (active) in experiment [2]; -75.6% (active) in experiment [3]; 1.12% (active) in experiment [4]; 0.35% (active) in experiment [5]; 9.02% (active) in experiment [6]. Further, the figures for the growth in experiment [7] and in experiment [8] were -50.2% (active) and 3.9% (active), respectively.
Regarding `CCN(CC)c1ccc2c(c1)Oc1nc(N)c(C#N)c(N)c1C2Sc1ccc(SC)cc1` (stereo not drawn), the growth was -4.08% (active) in experiment [1]; -80.4% (active) in experiment [2]; -25.7% (active) in experiment [3]; -70.7% (active) in experiment [4]; -0.904% (active) in experiment [5]; -27.5% (active) in experiment [6]. In addition, the results for the growth in experiment [7] and in experiment [8] were -72.2% (active) and -74.5% (active), respectively.
With `COc1ccc2c(c1)C(=O)/C(=C/c1cccnc1)CC2`, the growth is 80.2% in experiment [1]; 101% in experiment [2]; 89.5% in experiment [3]; 102% in experiment [4]; 45.3% in experiment [5]; 81.2% in experiment [6]. The growth in experiment [8] is 66.2%.
For `CCCCC[C@H]1C/C=C2/C(=O)C=C[C@@H]2C/C=C\CCCC(=O)O1`, the growth in experiment [1] is -2.9% (active); in experiment [2] it was -11.2% (active); in experiment [3], -26.7% (active); in experiment [4], 0.0064% (active); in experiment [5], 0.464% (active); in experiment [6], -67.6% (active). For the same compound, the growth in experiment [8] was -83.6% (active).
Regarding `c1ccc2[nH]c(-c3ccc(Nc4nc(N5CCCC5)nc5[nH]ncc45)cc3)nc2c1`, the growth in experiment [1] is -52.6% (active); in experiment [2] it was 59.7%; in experiment [3], -76.6% (active); in experiment [4] it was -64.1% (active); in experiment [5] it was -21.5% (active); in experiment [6] it was -71.8% (active). Moreover, the growth in experiment [8] was -32.6% (active).
Consider `CC/C=C\C[C@H]1C/C=C2/C(=O)C=C[C@H]2C/C=C\CCCC(=O)O1`, for which the growth in experiment [1] is 27.4%; in experiment [2], 32%; in experiment [3], 9.04% (active); in experiment [4], 25.4%; in experiment [5] it was 46.2%; in experiment [6], -41.9% (active). The growth in experiment [8] is -3.28% (active).
In the case of `Cc1cc(C)nc(SC2=C(Nc3cccc(Cl)c3)C(=O)N(Cc3ccccc3)C2=O)n1`, the growth in experiment [1] is 22.2% [30 µM]; in experiment [2], 65.5% [30 µM]; in experiment [3], 61.4% [30 µM]; in experiment [4], 72% [30 µM]; in experiment [5], 49.8% [30 µM]; in experiment [6], 43.5% [30 µM]. For the same compound, the growth in experiment [8] is 83.7% [30 µM].
`C=C1C(=O)O[C@H]2[C@H]1CC/C(COC(=O)NCc1ccc(OC)c(OC)c1)=C\CC[C@@]1(C)O[C@@H]21`: the growth in experiment [1] was 30.2%; in experiment [2] it was 75.2%; in experiment [3] it was 54.8%; in experiment [4], 14.1%; in experiment [5], 34.5%; in experiment [6], 7.17% (active). In addition, the growth in experiment [8] is 90.9%.
In the case of `CCCc1cc(=O)n2c(C(=O)Nc3cccc(C(=O)OCC)c3)c(C(=O)Nc3ccc(F)cc3)sc2n1`, the growth is 53.9% [30 µM] in experiment [1]; 82.5% [30 µM] in experiment [2]; 73.4% [30 µM] in experiment [3]; 55.9% [30 µM] in experiment [4]; 57.4% [30 µM] in experiment [5]; 17.7% [30 µM] in experiment [6]. In addition, the growth in experiment [8] was 82.9% [30 µM].
For the compound `Cc1cc(C)nc(SC2=C(Nc3ccc(O)cc3)C(=O)N(Cc3ccccc3)C2=O)n1`, the growth in experiment [1] is 45% [40 µM]; in experiment [2] it was 63.9% [40 µM]; in experiment [3] it was 80.1% [40 µM]; in experiment [4], 113% [40 µM]; in experiment [5], 77.1% [40 µM]; in experiment [6], 95.4% [40 µM]. The growth in experiment [8] is 103% [40 µM].
As for `COc1ccccc1Nc1nc(-c2cc3cccc(C(F)(F)F)c3oc2=O)cs1`, the growth in experiment [1] was 68.9%; in experiment [2] it was 41.9%; in experiment [3], -44.8% (active); in experiment [4], 24%; in experiment [5], 15.7%; in experiment [6] it was 2.41% (active). Also, the growth in experiment [8] is 3.87% (active).
Consider `CCOC(=O)c1sc(Nc2ccc(Cl)cc2)nc1C`, for which the growth in experiment [1] was 6.67% (active); in experiment [2], -4.09% (active); in experiment [3], 23.1%; in experiment [4] it was 28.2%; in experiment [5], 13%; in experiment [6], 5.31% (active). In addition, the growth in experiment [8] was -1.62% (active).
Turning to `COc1ccc2c(c1)CC/C(=C\c1cncc(Br)c1)C2=O`, the growth in experiment [1] was 66.1%; in experiment [2] it was 95.7%; in experiment [3], 82.7%; in experiment [4], 42.6%; in experiment [5], 39.3%; in experiment [6], 65.8%. In experiment [8], the growth is 63.7%.
As for `Cc1cc(C)nc(SC2=C(Nc3ccc(C)c(Cl)c3)C(=O)N(Cc3ccccc3)C2=O)n1`, the growth in experiment [1] was 26% [30 µM]; in experiment [2] it was 51.6% [30 µM]; in experiment [3] it was 51.5% [30 µM]; in experiment [4] it was 70.9% [30 µM]; in experiment [5], 39.6% [30 µM]; in experiment [6], 42.9% [30 µM]. Also, the growth in experiment [8] was 66.2% [30 µM].
Turning to `CCOc1nc(-c2ccccc2)cc2c(O)c(C(=O)N/N=C/c3ccc(O)cc3O)[nH]c(=O)c12`, the growth is 34.3% in experiment [1]; 58.9% in experiment [2]; 48.3% in experiment [3]; 44.6% in experiment [4]; 46.3% in experiment [5]; 18.6% in experiment [6]. The growth in experiment [8] was 42.3%.
Take `O=C(Nc1ccccc1Cl)c1ccc(NC2=C(Cl)C(=O)N(C3CCCCC3)C2=O)cc1`: the growth was 38.7% [30 µM] in experiment [1]; 60.5% [30 µM] in experiment [2]; 49.6% [30 µM] in experiment [3]; 56.7% [30 µM] in experiment [4]; 34.7% [30 µM] in experiment [5]; 111% [30 µM] in experiment [6]. Also, the growth in experiment [8] is 64.9% [30 µM].
